This note sets out measurements from ChEMBL document CHEMBL4513216, “Probing the Open Global Health Chemical Diversity Library for Multistage-Active Starting Points for Next-Generation Antimalarials” (ACS Infect Dis, 2020).

Structures are written as SMILES. Among all 68,000 compounds or so, about 2,700 (4%) showed an effect of 50% or more. Many of the other results were omitted from the sample, so strong results are more common in it than they were.

In the assay the test system is Plasmodium berghei. The assay can be described thus: Screen against P. berghei liver stage (PbLuc), transformed with Luciferase, at 2uM. Type of assay: functional, HepG2. The note with it: tested at 2 uM.
Consider `Cc1nsc(C(=O)NCCc2ccc(F)cc2)n1`, for which the INHIBITION is given as -0.59%. As for `CCCc1noc(CCC(=O)N2CCN(C)CC2c2ccccc2)n1` (configuration not stated), the INHIBITION came to 35.56%. For `Cc1nc(C2CCN(C(=O)c3cscn3)CC2)c2sccn12`, the INHIBITION is listed as 45.5%.

Turning to `Cc1cccc(C2(O)CCN(C(=O)c3ccccn3)CC2)c1C`, the INHIBITION was 14.59%. Under `COc1cc(OC)cc(C(=O)NCCCNc2ncccn2)c1` stands 57.75%.

In the case of `c1nc(N2CCCC(Cn3cncn3)C2)c2ccsc2n1` (configuration not stated), the INHIBITION is -1.74%. For `CN(C)C(=O)CCCNC(=O)C(c1cccc(F)c1)N(C)C` (configuration not stated), the INHIBITION is given as -4.92%. For the molecule `COCC(=O)N1CCC2(CCC(C(=O)N3CCCC3)O2)CC1` (configuration not stated), the INHIBITION came out at 41.38%. In the case of `CSc1nccc(N2CCC3(CCCN(CCc4ccccc4)C3)C2)n1` (configuration not stated) it was -31.44%; in that of `COC[C@]1(O)CCN(C(=O)c2ccc(CN(C)C)o2)CC1(C)C`, 8.88%; in that of `Cc1noc(C(C)C)c1C(=O)NCc1ccc2c(c1)OCCO2`, 56.02%.

Turning to `COC(CNC(=O)c1ccc(NC(C)=O)cc1)c1cccc(Cl)c1` (configuration not stated), the INHIBITION was determined as -8.34%. Under `CN1CCN(Cc2nnc(C3CCN(CC4CC4)CC3)n2C)CC1` stands -0.04%; under `CCCc1cnc(C)nc1N1CCC(Cn2cc(CO)nn2)CC1`, 9.69%. Under `CN1CCOC(CNCc2csc(C3CCCCC3)n2)C1` (configuration not stated) stands 16.84%; under `CCc1ccccc1OC1CN(C(=O)c2ccnc(OC)c2)C1`, 72.94%. `CC(=O)N1CCC2(CC1)CN(C(=O)c1cccc3[nH]ccc13)CCO2`: the INHIBITION is given as 37.41%.

For `CCc1nnc2n1CCN(C(=O)c1ccc(C(F)(F)F)nc1C)C2`, the INHIBITION was -41.59%. Take `CCCn1ncc(C2CC(=O)NCc3nc4sc(C)cn4c32)c1C` (configuration not stated): the INHIBITION is 55.36%.

`CN(Cc1nc(C2CC2)no1)C1CCS(=O)(=O)C1` (configuration not stated): the INHIBITION is on record as 31.27%.

Regarding `Cc1cccc(CN2CC3(CCN(Cc4ccoc4)CC3)OCC2=O)n1`, the INHIBITION is reported as 11.99%. Under `CC(C)COCCC(=O)Nc1c(-c2ccc(F)cc2)ncn1C` stands 60.43%; under `CN1CCCC(CCC(=O)N2CCc3sc(C(=O)N(C)C)cc3C2)C1` (configuration not stated), 74.44%. Under `CNC(=O)CCN1CCCC1c1ccccc1Br` (configuration not stated) stands 51.76%. Regarding `O=C(NCc1ccccc1)NCC1CCN(Cc2ccsc2)CC1`, the INHIBITION is reported as 51%. As for `Cc1cccc(-c2nc(C)nn2CC(=O)NCC(C)C)c1`, the INHIBITION worked out at -9.49%. Under `Cc1ccc(N(CC(=O)N2CCCCC2)C(=O)C2COCCO2)cc1` (configuration not stated) stands 72.49%; under `Cc1ccc(CN2CC[C@H]3[C@H]2CC(=O)N3c2ccsc2)o1`, 43.05%. Consider `Cc1nc(NCc2noc(C3CCCO3)n2)c2ccsc2n1` (configuration not stated), for which the INHIBITION is 59.01%. Turning to `Cc1ccc2c(c1)c(Sc1ccccc1)c(CC(=O)O)n2C`, the INHIBITION came to -36.84%.

For the molecule `COCCNS(=O)(=O)c1ccc(Cl)c(C(=O)N(C)Cc2ccsc2)c1`, the INHIBITION came out at 13.76%. Under `Cc1cccc(CCC(=O)Nc2ccnn2C2CCS(=O)(=O)C2)c1` (configuration not stated) stands 62.13%; under `COCCC1(C(=O)O)CCCN(Cc2cc3c(cc2C)OCO3)C1` (configuration not stated), -48.91%. Under `CN(c1ccc(C(=O)NCCN2CCOCC2)c(Cl)c1)S(C)(=O)=O` stands 2.31%. In the case of `CCNC(=O)CNS(=O)(=O)c1cc(Br)ccc1F` it was 42.32%; in that of `CC(C)C(C)(C#N)NC(=O)Cn1cc(-c2ccccc2)cn1` (configuration not stated), -4.26%.

With `CC(=O)N1CCC(C(=O)NCCN2CCCCC2)CC1`, the INHIBITION was 18.97%.

With `O=C(c1cc2c(s1)CCCC2)N1CCCC1Cn1cccn1` (configuration not stated), the INHIBITION is 1.61%.

Regarding `COC1CCN(C(=O)CC2CCCC2)CC(=O)N(C)c2ccccc21` (configuration not stated), the INHIBITION was determined as 8.41%. In the case of `Cc1ccc(CN2CCCC23Cc2ccccc2CNC3=O)cc1` (configuration not stated) it was -14.74%; in that of `CN1CCC(N(C)C(=O)CSc2ccc(F)c(F)c2)C1=O` (configuration not stated), -15.11%; in that of `O=C(Cc1ccccn1)N1CCn2cc(Cn3cncn3)nc2C1`, -33.15%. In the case of `CS(=O)(=O)N1CCCn2nc(CNc3ncccn3)cc2C1`, the INHIBITION came to 51.19%. In the case of `Cc1nc(C2(O)CCCNCC2)sc1CCOc1ccccc1Cl` (configuration not stated), the INHIBITION came to -16.62%. In the case of `Cc1ccccc1NC(=O)NCCn1nc(C(F)(F)F)n(C)c1=O` it was 16.54%. In the case of `Cc1cc(S(=O)(=O)N2CCCN3CCCC3C2)ccc1F` (configuration not stated) it was 6.07%; in that of `Cc1cccc(CN2CC3(CCN(C4CCOC4)CC3)OCC2=O)n1` (configuration not stated), 15.98%; in that of `COCCC1COC2(CCN(C(=O)C3CCC3)CC2)C1` (configuration not stated), -18.7%. Under `Cc1ccc2cc(C3(O)CCN(C)CC3)ccc2n1` stands 8.88%; under `CC(C)c1noc(CS(=O)(=O)CC(=O)NCCOc2ccccc2)n1`, -38.35%; under `O=C(CCC(=O)NCc1cccc(Br)c1)NCCN1CCCC1`, -64.94%. Take `CCCN1CCCC2(CCN(S(=O)(=O)c3cccnc3)C2)C1=O` (configuration not stated): the INHIBITION is reported as 11.9%.

For the molecule `CCNC(=O)[C@@H]1C[C@H](NC(=O)c2cncnc2C)CN1Cc1ccsc1`, the INHIBITION is 12.78%. On to `Cc1nccn1-c1cccc(N2CCC(OCC3CCCCO3)CC2)n1` (configuration not stated), for which the INHIBITION came to -16.7%. For the molecule `Cc1sc(-c2ccco2)nc1C(=O)N(CC(N)=O)C1CCCC1`, the INHIBITION worked out at 61.82%. `Cc1cnc(C(=O)N2CCCC(n3cncn3)C2)cn1` (configuration not stated): the INHIBITION is recorded as -43.79%. Under `CC(NCCNS(=O)(=O)c1cccc(Cl)c1)C1CCOCC1` (configuration not stated) stands 53.16%; under `CC(C)Oc1ncccc1CNC(=O)c1ccco1`, 26.11%. Under `O=C(O)c1cc(C2CC2)nc2c(Cl)cnn12` stands 0.89%; under `c1cncc(CN2Cc3nccn3CC(Cn3cccn3)C2)c1` (configuration not stated), -9.53%; under `CC(=O)N1CCC2(CC1)[C@@H]1CN(Cc3cccnc3)C[C@@H]1C(=O)N2C`, 35.89%.

For the molecule `COCCS(=O)(=O)NC(C)c1cccc(C)c1C` (configuration not stated), the INHIBITION is reported as 16.38%.

For the molecule `CC(C)(C)C(NC(=O)CCS(C)(=O)=O)c1ccc(F)cc1F` (configuration not stated), the INHIBITION is listed as 41.84%. Under `COc1ccc(-c2noc(CN3CCN(c4cnccn4)CC3)n2)cc1` stands 32.88%; under `Cc1cc(C(=O)N2CCC3(CC2)c2nc[nH]c2CCN3CC(C)C)no1`, 37.63%. In the case of `CCCn1nccc1S(=O)(=O)N1CCC2(CCCN(C(C)C)C2=O)C1` (configuration not stated), the INHIBITION came to 38.67%.

For the molecule `CCOc1ccccc1C(=O)N1CCCC1c1ncc2c(n1)CCNC2` (configuration not stated), the INHIBITION is listed as -2.7%. Under `Cc1cc(Cc2ccccc2C)cc(C2CCCNC2)n1` (configuration not stated) stands 54.02%; under `Cc1csc(N2CCN(C(=O)C(C)n3cncn3)CC2)n1` (configuration not stated), 4.18%. Regarding `O=C1NCCCC[C@@H]1Nc1ccc(-c2nc(C3CC3)no2)cn1`, the INHIBITION is listed as 8.75%.

`CC(C)c1nc(CN(C)C2CCCN(c3cccnn3)C2)no1` (configuration not stated): the INHIBITION is listed as -68.26%. As to `c1ccc(Cn2cccn2)c(CN2CCC3(CCCNC3)C2)c1` (configuration not stated), the INHIBITION came out at 31.9%. Regarding `Cn1nc(C(=O)N2CCC(Oc3ccc(C#N)cn3)CC2)ccc1=O`, the INHIBITION is reported as 37.08%.

Turning to `CS(=O)(=O)Cc1ccc(C(=O)N2CCCC(n3cncn3)C2)o1` (configuration not stated), the INHIBITION was 12.7%.

Regarding `O=C1NCCN1C1CCN(Cc2nc(-c3ccccc3)no2)CC1`, the INHIBITION stood at 64.16%. Under `Cc1noc(CNc2ccc(OC(F)F)cc2OC(F)F)n1` stands 57.23%; under `O=C(NCC1CC1)C1CN(C(=O)Nc2ccccc2)CC12CCOCC2` (configuration not stated), -48.3%; under `CC1(C)CN(C(=O)c2ccc3nncn3c2)CCS1`, -17.04%. Under `O=C(NCC(F)(F)F)c1ccc(-c2ccco2)[nH]c1=O` stands -5.09%. Under `Cn1cccc1C(=O)N1CC[C@H]2[C@H]1CCN2CC1CC1` stands -0.23%; under `c1ccc(CN2CCc3ncnc(C4CCOC4)c3CC2)nc1` (configuration not stated), -4.2%.

As for `Cc1cc(C)c(S(=O)(=O)Nc2cccc3c2OCCO3)cc1C(=O)O`, the INHIBITION is on record as -49.16%.

In the case of `CCCN(Cc1ccccc1O)S(=O)(=O)C(C)CC` (configuration not stated), the INHIBITION came out at 17.48%.

For the molecule `CC(Cn1ccnc1)NC(=O)NCc1cccnc1OC1CCCC1` (configuration not stated), the INHIBITION is 8.42%. Under `c1ccc(Cc2cccc(C3CCCN3C3CCOCC3)n2)cc1` (configuration not stated) stands 44.16%; under `CCn1nc(C)c(NC(=O)CN2CCN(C(C)=O)CC2)c1C`, 53.77%; under `Cc1nccc(C(=O)N2CCCN(Cc3cnn(C(C)C)c3)CC2)n1`, 16.6%. In the case of `CC(O)CN1CCN(C(=O)c2cccn2Cc2ccccc2)CC1` (configuration not stated) it was 15.28%; in that of `COc1cccc2cc(CNC(=O)N3CCC(N4CCCC4)C3)oc12` (configuration not stated), 25.35%; in that of `O=C(NCCCn1ccnn1)C1CCCN(C2CCCC2)C1` (configuration not stated), 27.11%.

For `CN1CCOC(C(=O)N(C)c2ccc3c(c2)CCO3)C1` (configuration not stated), the INHIBITION was found to be -30.56%. In the case of `Fc1cnc(N2CCOC3(CCN(Cc4ccsc4)CC3)C2)nc1` it was -35.12%; in that of `Cc1ccccc1OCC(O)CN1CCC(Cn2cccn2)CC1` (configuration not stated), 33.22%.

Take `NC(=O)c1cc2c(nc1Oc1ccc(CN3CCCC3)cc1F)CCC2`: the INHIBITION turned out to be 12.21%. In the case of `Cc1ccc(C(=O)NS(=O)(=O)c2cccc3cnccc23)c(=O)[nH]1` it was -14.17%. On to `O=C(NCc1ccon1)c1c(F)cc(Br)cc1F`, for which the INHIBITION worked out at 1.04%. On to `CCc1c(C(=O)N2CCN(C)[C@@H]3CS(=O)(=O)C[C@@H]32)[nH]c2ccccc12`, for which the INHIBITION is 65.3%. In the case of `COc1ccccc1C(=O)N(C)Cc1nnc2ccccn12` it was 40.82%. Under `CNC(=O)c1cccnc1NCCOc1ccccc1` stands -1.89%; under `C[C@@H](O)[C@H](NC(=O)c1csc2nc(-c3ccccc3F)cn12)C(N)=O`, 16.95%. Under `O=C(NCC1(Sc2ccccc2)CC1)c1ccc(=O)[nH]n1` stands -5.26%; under `CC1CCc2nc(O)c(C(=O)NCc3ccncc3)cc2C1` (configuration not stated), 1.06%. Turning to `Cn1cnnc1C1CCN(c2nc3ccccc3o2)CC1`, the INHIBITION is 53.81%. In the case of `Cc1ccc(CN2CC[C@H]3CO[C@H](CN4CCN(C)CC4)[C@H]3C2)o1` it was 16.78%. In the case of `COc1ccc(NC(=O)c2nc3ccccc3n(C)c2=O)cc1OC` it was 9.85%; in that of `CC(C)(C)C(O)CCNC(=O)c1ccc(F)cc1Cl` (configuration not stated), -9.71%.

In the case of `CCc1[nH]ncc1C(=O)N1CCCC(n2cccn2)C1` (configuration not stated), the INHIBITION is listed as 2.7%.
